This experiment has as its system VDR:RXRa (NR concentration 270 nM, RXRa partner concentration 90 nM). As to the kind of experiment: PBM binding z-score (relative to random genomic background probes); higher = stronger binding; sequences stand for … in GC…GCGATTGACAGCGTAGAATGAAGG
The protocol: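 Protein-binding microarray (Agilent 4x180K custom design, double-stranded 60-nt probes: 5' GC cap, 34-nt variable region, 24-nt constant primer region; full probe sequence given). Purified or IVT nuclear receptor:RXRα heterodimers (3:1 NR:RXRα, mostly 270:90 nM) or homodimers were incubated for 1 h in PBS with 2% milk and no ligand, then detected with Alexa488 antibodies. Fluorescence from o1-orientation probes (~5 replicates averaged) was converted to z-scores against 500 random hg19 background probes. Variable regions are seed direct-repeat (DR0–DR5) sites, all their single-nucleotide variants and half-site ablations.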
In the case of CCGAGTAGATTACGAGGGGGCATTCAGTGCGAAT, the PBM binding z-score came to 3.48. Next, CCGACGGGGGCAAGGTTACCATAACGCACAGCCA: 3.01; CTATGTAGGTTAAGGGCGTCATTCAGTTTGAAAG: 0.981; ATATGTAGGTTACATGCGGGTCATTCAGGCTATG: 3.78. AGTCAAAGTTCACTAGGTTACGTAAGATTCAGCT: the PBM binding z-score was 4.71.

As to ATATGTAGGTTACGTCCGGGTCATTCAGGCTATG, the PBM binding z-score is 4.14. Next, ATATGTAGGTTAGGGTCATTTAGAAAGTAGGGAA: 4.26; CGTCAAAGTTCAACTAATGTAACGTAAAGCACGC: 4.2.

For the sequence GCTGCTAGGTCAACTGATGGTCAGCTAGAGCTCG, the PBM binding z-score came to 1.5.

For ACTAGAAGGCCAAGGGTCACTCAAGATTAGTCCG, the PBM binding z-score was 3.26.

In turn, CGAACTAGGTTACCAGGACAGTGAAGAGGTTGGA yielded a PBM binding z-score of -0.164. The same measure for CCTTACGGGCCACGAGGTTATAGCACGACGAGCG: 0.504. The same measure for CTATGTAGGTTATGGGGGTCATTCAGTTTGAAAG: 7.53.

As for CGATCTAGGTCAAAGGACAGTGAAAGGCGACGTA, the PBM binding z-score worked out at 1.15. Next, ATATGTAGGTTAGGGTAATTCAGAAAGTAGGGAA: 1.09; CCTACAGGGCCAAAGGTCATTGATTCCAATGCTC: 5.03; CCTAGTTGGTCAGGAGGTCACAAACCGGATATGA: 3.4.

Turning to CCGACTAGGTTACGAGGGGGCATTCAGTGCGAAT, the PBM binding z-score was 4.96.

Sequence ATATGTAGCTTAAGGGTCATTCAGGTTGGTTCGC gave a PBM binding z-score of 5.26. As to CGAACTAGGTCAAAGGACCGTGAAAGGCGACGTA, the PBM binding z-score stood at 1.03. Next, TAGCCTAGGTCATGGGCCTGTATACCACGCGAAC: 1.98. The same measure for CGAACTAGGGCACCAGGACAGTGAAGAGGTTGGA: -0.582; for TCTTGTAGATCAAAGCTTAAGAAAGCCGAAGCCT: -0.115. The same measure for CTATGTAGGATAAGGGGGTCATTCAGTTTGAAAG: 6.5. GATACAGGGTCAAGGCCAGAATACGCGTATTGAT had a PBM binding z-score of 4.05.

Sequence CAAACTAGGTCAAAGGTCAACGTCGAGCCAACCA registered a PBM binding z-score of 6.69. CTATGTAGGTTAAGGGGGTCACTCAGTTTGAAAG yielded a PBM binding z-score of 7.21. Next, ACTTGGAGGACAAAGGTCAGAGCTACGCCAGTGA: 3.58; CGAACTAGGTAAAAGGACAGTGAAAGGCGACGTA: -0.189; TCGAGTAGGTTACGGGGGAATTCAGGGATGAAGA: 1.25. The same measure for CTATGTAGGTTAAGTGGGTCATTCAGTTTGAAAG: 4.99. The same measure for GCTTACGGGTCAAAGGTTAAAGCATGAATAGAAT: 5.38; for TAGCCTAGGTCATAGGCCAGTATACCACGCGAAC: 1.74. Turning to AGTCCAAGTTCACTAGGTAACGTAAGATTCAGCT, the PBM binding z-score came out at 3.46. Next, TAGCCTAGGTCATTGTGCCAGTATAGTACGCATC: 2.33. The sequence CCGAGTAGGTTCCGAGGGGGCATTCAGTGCGAAT had a PBM binding z-score of 4.09. The same measure for GATAAAGGGTCAGCTAGAGGCCAGAGTATGGAAA: 3.73; for TAGCCTAGGTGATTGGGCCAGTATAGTACGCATC: -0.57. The same measure for GCTTACGGGTCAAAGGTTATAACATGAATAGAAT: 5.68; for CGAAGTAGGTCAAAGGACAGTGAAAGGCGACGTA: 1.9.

The values above are taken from the supplement of paper PMC6555819.
